The target in assay [1] is T1, 3-phosphoinositide-dependent protein kinase 1 (Homo sapiens) (UniProt O15530).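 Further: values are mean inhibition of PDK1.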
T1 sequence (whole entry): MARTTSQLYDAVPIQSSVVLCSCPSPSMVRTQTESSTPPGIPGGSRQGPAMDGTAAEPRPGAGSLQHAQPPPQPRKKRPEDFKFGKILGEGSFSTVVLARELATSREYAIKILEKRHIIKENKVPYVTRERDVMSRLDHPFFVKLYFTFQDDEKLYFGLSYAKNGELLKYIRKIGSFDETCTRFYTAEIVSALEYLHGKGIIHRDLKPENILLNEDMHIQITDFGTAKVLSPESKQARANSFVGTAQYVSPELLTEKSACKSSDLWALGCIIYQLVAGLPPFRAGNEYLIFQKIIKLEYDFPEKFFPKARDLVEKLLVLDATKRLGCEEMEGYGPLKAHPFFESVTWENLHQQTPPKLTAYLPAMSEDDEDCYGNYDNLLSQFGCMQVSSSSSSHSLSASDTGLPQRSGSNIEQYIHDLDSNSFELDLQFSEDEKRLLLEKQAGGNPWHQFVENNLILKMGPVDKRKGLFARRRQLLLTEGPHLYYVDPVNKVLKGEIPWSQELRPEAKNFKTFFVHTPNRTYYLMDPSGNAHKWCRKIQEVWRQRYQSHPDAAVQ
Particulars: at 0.1 µM.

Assay [2] deals with cAMP-dependent protein kinase catalytic subunit alpha (Homo sapiens) (UniProt P17612). Particulars: at 0.1 µM.
Assay [3] has the same target. The settings on record: at 1 µM.
Assay [4] deals with Protein kinase C alpha type (Homo sapiens) (UniProt P17252). The settings on record: at 0.1 µM.
Assay [5] shares this target. Particulars: at 1 µM.
Assay [6] addresses Protein kinase C beta type (Homo sapiens) (UniProt P05771). Particulars: at 0.1 µM.
Assay [7] has the same target. Particulars: at 1 µM.
Assay [8] concerns the target Protein kinase C eta type (Homo sapiens) (UniProt P24723). Particulars: at 0.1 µM.
For assay [9] the target is unchanged. The settings on record: at 1 µM.
The target in assay [10] is Protein kinase C gamma type (Homo sapiens) (UniProt P05129). The settings on record: at 0.1 µM.
For assay [11] the target is unchanged. Particulars: at 1 µM.
For assay [12], the target named is T2, Protein kinase C iota type (Homo sapiens) (UniProt P41743).
T2 sequence (whole entry): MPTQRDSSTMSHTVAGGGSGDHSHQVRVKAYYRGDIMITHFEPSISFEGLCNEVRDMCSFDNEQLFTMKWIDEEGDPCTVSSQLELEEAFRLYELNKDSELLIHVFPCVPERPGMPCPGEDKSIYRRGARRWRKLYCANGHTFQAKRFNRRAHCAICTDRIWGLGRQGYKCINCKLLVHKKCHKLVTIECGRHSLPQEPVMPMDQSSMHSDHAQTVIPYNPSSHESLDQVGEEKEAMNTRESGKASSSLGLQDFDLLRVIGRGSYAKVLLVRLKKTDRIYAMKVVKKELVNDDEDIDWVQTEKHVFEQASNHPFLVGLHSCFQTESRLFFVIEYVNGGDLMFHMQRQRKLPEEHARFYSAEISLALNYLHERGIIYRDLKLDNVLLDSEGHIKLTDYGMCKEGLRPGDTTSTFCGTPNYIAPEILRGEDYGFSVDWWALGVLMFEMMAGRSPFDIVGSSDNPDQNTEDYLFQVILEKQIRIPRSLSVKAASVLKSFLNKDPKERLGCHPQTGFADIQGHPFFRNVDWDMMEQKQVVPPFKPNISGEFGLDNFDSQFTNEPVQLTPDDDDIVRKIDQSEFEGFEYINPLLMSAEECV
The settings on record: at 0.1 µM.

In assay [13] the target is T2, Protein kinase C iota type (Homo sapiens). Particulars: at 1 µM.
Assay [14] addresses Protein kinase C theta type (Homo sapiens) (UniProt Q04759). The settings on record: at 0.1 µM.
Assay [15] has the same target. The settings on record: at 1 µM.
Assay [16] deals with Protein kinase C beta type (Homo sapiens) (UniProt P05771). Particulars: at 0.1 µM. The source holds these as a separate data set.
Assay [17] shares this target. Particulars: at 1 µM. The source holds these as a separate data set.
Assay [18] deals with T3, Serine/threonine-protein kinase D1 (Homo sapiens) (UniProt Q15139).
T3 sequence (whole entry): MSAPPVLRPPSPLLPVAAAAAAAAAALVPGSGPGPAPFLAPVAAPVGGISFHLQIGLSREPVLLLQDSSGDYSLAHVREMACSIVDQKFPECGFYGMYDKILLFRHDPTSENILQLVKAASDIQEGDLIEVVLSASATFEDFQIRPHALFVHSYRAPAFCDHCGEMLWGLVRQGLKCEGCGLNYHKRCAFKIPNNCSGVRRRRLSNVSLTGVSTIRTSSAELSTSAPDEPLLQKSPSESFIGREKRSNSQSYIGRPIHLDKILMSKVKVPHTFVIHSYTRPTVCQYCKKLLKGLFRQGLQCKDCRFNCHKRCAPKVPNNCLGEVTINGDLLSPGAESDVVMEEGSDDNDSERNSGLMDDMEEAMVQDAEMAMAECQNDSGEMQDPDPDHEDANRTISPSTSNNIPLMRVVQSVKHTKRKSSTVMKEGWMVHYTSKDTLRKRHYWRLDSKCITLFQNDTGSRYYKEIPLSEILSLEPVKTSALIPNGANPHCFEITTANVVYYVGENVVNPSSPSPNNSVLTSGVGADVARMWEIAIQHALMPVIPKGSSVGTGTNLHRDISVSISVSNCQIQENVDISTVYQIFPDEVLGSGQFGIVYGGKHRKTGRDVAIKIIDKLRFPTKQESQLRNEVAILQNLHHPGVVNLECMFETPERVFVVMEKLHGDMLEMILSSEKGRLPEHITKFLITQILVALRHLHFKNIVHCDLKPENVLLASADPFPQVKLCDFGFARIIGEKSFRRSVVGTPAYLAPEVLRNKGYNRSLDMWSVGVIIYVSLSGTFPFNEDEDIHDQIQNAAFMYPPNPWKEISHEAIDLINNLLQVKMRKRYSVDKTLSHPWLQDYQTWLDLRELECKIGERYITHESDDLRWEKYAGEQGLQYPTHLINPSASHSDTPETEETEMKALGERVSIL
Particulars: at 0.1 µM.

The target of assay [19] is T3, Serine/threonine-protein kinase D1 (Homo sapiens). Particulars: at 1 µM.
The target of assay [20] is T4, Serine/threonine-protein kinase D2 (Homo sapiens) (UniProt Q9BZL6).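 Further: reported percent inhibition values are means, part of the GSK PKIS kinase panel screen.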
T4 sequence (whole entry): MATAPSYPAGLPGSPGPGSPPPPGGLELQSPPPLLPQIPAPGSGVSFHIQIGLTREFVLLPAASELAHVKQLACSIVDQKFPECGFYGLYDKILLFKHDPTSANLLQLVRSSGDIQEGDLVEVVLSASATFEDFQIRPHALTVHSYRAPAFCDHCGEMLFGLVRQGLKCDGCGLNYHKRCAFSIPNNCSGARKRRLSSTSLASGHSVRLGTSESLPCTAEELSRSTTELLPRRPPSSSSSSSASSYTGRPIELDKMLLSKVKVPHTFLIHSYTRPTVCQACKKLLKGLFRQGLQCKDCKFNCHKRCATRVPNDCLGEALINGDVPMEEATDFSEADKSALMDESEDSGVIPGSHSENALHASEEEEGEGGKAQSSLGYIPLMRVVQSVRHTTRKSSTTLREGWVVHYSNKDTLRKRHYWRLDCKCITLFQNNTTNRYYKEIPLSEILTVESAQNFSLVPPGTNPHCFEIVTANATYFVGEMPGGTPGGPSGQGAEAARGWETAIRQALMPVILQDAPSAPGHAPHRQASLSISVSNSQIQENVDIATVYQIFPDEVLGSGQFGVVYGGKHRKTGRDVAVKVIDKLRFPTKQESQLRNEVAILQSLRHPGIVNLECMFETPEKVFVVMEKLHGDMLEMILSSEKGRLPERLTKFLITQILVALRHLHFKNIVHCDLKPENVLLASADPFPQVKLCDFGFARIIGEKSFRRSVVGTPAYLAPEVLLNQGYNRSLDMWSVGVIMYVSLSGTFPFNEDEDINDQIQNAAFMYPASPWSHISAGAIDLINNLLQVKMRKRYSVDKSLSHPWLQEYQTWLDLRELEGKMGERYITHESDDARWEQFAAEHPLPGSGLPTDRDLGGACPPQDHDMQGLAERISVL
Particulars: at 0.1 µM.

As usually defined, the inhibition is the change of the read-out against control, counted positive when it falls.

Protein kinase C beta type (Homo sapiens), sequence (P05771 2-671 limits assumed): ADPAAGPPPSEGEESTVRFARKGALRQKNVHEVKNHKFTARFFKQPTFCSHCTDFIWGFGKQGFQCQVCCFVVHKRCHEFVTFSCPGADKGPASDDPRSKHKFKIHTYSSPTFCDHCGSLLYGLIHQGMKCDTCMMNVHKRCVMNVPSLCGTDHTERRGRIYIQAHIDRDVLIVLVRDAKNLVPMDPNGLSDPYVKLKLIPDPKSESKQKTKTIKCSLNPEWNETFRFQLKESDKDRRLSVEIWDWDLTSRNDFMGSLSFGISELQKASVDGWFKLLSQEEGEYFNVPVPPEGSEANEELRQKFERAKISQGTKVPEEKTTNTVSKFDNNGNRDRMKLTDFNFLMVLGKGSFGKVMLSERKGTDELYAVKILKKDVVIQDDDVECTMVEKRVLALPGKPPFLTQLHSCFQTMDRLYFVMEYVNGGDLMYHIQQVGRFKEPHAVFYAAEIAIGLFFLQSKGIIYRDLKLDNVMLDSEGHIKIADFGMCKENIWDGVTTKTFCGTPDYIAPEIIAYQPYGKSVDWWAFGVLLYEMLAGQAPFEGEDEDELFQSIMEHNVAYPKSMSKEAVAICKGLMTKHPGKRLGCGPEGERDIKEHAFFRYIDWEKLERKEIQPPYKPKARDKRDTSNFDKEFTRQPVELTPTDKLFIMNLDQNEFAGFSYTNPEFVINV
Protein kinase C eta type (Homo sapiens), sequence (P24723 whole entry): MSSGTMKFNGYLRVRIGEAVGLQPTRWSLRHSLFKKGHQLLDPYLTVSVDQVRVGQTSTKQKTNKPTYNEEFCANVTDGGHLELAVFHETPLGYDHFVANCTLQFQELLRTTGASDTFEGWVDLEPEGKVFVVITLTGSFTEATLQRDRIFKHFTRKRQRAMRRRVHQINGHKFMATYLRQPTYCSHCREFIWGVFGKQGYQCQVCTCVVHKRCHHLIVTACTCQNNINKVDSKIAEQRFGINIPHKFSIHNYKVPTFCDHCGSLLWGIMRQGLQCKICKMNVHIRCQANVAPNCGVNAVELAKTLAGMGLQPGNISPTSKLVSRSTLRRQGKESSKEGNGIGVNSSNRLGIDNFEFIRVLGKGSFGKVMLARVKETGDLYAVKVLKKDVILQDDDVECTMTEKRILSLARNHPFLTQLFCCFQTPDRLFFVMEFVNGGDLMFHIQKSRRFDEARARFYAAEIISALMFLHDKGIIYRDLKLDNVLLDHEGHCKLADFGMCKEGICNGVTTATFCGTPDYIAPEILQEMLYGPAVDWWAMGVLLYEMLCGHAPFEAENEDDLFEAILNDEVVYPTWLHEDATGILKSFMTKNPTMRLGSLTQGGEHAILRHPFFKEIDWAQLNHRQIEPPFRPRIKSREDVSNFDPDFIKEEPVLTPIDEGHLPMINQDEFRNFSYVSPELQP
Protein kinase C theta type (Homo sapiens), sequence (Q04759 whole entry, looked up): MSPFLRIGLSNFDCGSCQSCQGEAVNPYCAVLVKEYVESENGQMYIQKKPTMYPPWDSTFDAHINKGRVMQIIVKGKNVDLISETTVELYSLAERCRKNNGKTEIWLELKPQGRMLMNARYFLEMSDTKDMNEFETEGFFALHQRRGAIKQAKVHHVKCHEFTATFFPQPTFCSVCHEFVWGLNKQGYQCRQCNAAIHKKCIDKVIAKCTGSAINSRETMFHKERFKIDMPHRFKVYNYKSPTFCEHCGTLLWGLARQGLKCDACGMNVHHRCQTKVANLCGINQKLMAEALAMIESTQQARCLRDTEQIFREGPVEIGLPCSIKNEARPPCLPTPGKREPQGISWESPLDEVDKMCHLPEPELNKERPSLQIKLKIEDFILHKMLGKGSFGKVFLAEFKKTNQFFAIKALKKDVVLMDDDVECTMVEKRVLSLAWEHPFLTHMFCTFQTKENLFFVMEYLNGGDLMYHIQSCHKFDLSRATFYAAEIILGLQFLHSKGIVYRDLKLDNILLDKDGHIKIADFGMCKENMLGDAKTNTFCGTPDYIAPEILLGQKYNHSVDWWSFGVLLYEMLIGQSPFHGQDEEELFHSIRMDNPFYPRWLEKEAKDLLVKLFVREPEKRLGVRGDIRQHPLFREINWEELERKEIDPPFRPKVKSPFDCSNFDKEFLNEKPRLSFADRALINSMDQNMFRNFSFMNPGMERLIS

On to `CC(C)c1ccc(Nc2nccc(-c3cnn4ncccc34)n2)cc1`, for which the inhibition turned out to be 2.46% in [1]; 1.64% in assay [2]; 1.72% in assay [3]; 0.38% in assay [4]; 6.9% in [5]; 0.55% in [6]. The inhibition in [7] worked out at 1.57%; in assay [8], 1.03%; in [9] it was 3.89%; in assay [10], 1.93%; in assay [11], 5.49%; in assay [12], 0.41%. The inhibition in assay [13] was -0.49%; in assay [14], 0.56%; in [15] it was 2.84%; in [16], 0.59%; in [17], 1.47%; in [18], 2.12%. In addition, the inhibition is 15.9% in [19] and 1.32% in assay [20].
On to `CN(C)C(=O)O[C@H]1CN[C@H](C#Cc2cc3ncnc(Nc4ccc(OCc5cccc(F)c5)c(Cl)c4)c3s2)C1`, for which the inhibition in assay [1] is 1.92%; in assay [2] it was 2.32%; in [3], 4.73%; in assay [4] it was 0.57%; in [5], -0.37%; in [6], -1.06%. Also, the inhibition in [7] was determined as 0.39%; in assay [8], 1.05%; in assay [9] it was 1.68%; in assay [10], 3.2%; in [11], 0.1%; in assay [12] it was 0.58%. For the same compound, the inhibition turned out to be 1.07% in [13]; 1.43% in [14]; 0.06% in assay [15]; 1.29% in assay [16]; 1.12% in [17]; 2.38% in assay [18]. Further, the values for the inhibition in [19] and in assay [20] were 2.68% and 2.3%, respectively.
Consider `CN(C)C(=O)O[C@@H]1CN[C@@H](C#Cc2cc3ncnc(Nc4ccc(OCc5cccc(F)c5)c(Cl)c4)c3s2)C1`, for which the inhibition in assay [1] is 0.77%; in [2], 0.67%; in assay [3] it was 1.2%; in assay [4] it was 0.33%; in [5] it was 1.13%; in assay [6], -1.27%. Also, the inhibition in assay [7] is 2.12%; in assay [8] it was 4.86%; in [9], 1.38%; in [10], -1.57%; in [11] it was -0.54%; in assay [12], -1.15%. In addition, the inhibition in assay [13] is 0%; in assay [14] it was -0.8%; in assay [15], -1.63%; in [16], 0.88%; in [17], 0.87%; in [18] it was 0.32%. Besides, the inhibition was 3.71% in [19] and 0.79% in [20].
`COc1cc2ncnc(Nc3ccc4c(cnn4Cc4ccccc4)c3)c2cc1OC`: the inhibition in assay [1] is 0.98%; in [2], 0.6%; in [3], -0.11%; in assay [4], 0.53%; in assay [5], 0.88%; in assay [6], 0.81%. Further, the inhibition in assay [7] was -2.42%; in assay [8], 5.6%; in assay [9], 3.69%; in assay [10] it was 2.66%; in [11] it was 2.04%; in [12], 0.72%. Further, the inhibition is 0.48% in assay [13]; 0.78% in assay [14]; 0.99% in assay [15]; 0.94% in assay [16]; 0.88% in [17]; 2.89% in assay [18]. Further, the inhibition in assay [19] turned out to be 5.2%; in assay [20], 2.96%.
Take `[O-][S+]1CCN(Cc2ccc(-c3ccc4ncnc(Nc5ccc(OCc6ccccc6)c(Cl)c5)c4c3)o2)CC1`: the inhibition came out at 0.06% in assay [1]; 2.94% in assay [2]; 7.99% in assay [3]; 0.05% in assay [4]; 0.88% in [5]; 0.56% in assay [6]. Moreover, the inhibition in assay [7] is 0.65%; in assay [8], 1.86%; in [9], 2.18%; in assay [10], -0.93%; in [11], 3.28%; in [12], 1.72%. For the same compound, the inhibition came to 1.88% in assay [13]; 1.06% in assay [14]; 1.03% in assay [15]; 0.97% in [16]; 2.88% in [17]; 1.74% in [18]. In addition, the inhibition amounted to 2.75% in [19] and 1.16% in [20].
For `Cc1ccc2c(c1)/C(=N/Nc1ccc(S(N)(=O)=O)cc1)C(=O)N2`, the inhibition was 0.19% in assay [1]; 0.27% in assay [2]; 1.28% in [3]; 0.13% in assay [4]; -0.36% in [5]; -0.92% in [6]. In addition, the inhibition in assay [7] was 0.39%; in assay [8], -0.77%; in [9] it was -1.47%; in [10], -1.71%; in assay [11] it was -1.54%; in [12] it was -1.59%. In addition, the inhibition in [13] is 0.19%; in assay [14], -0.6%; in assay [15], -1.65%; in [16], 0.19%; in assay [17], 0.09%; in assay [18], 0.96%. The inhibition in [19] was found to be 1.76%; in assay [20], 1.62%.
As for `COc1cccc(-n2ncc3c(N/N=C/c4ccc(C)cc4)ncnc32)c1`, the inhibition amounted to 0.64% in assay [1]; 3.22% in assay [2]; 2.93% in [3]; 0.52% in [4]; 1.66% in assay [5]; 0.67% in [6]. In addition, the inhibition in assay [7] is 1.01%; in assay [8], 5.56%; in assay [9] it was 4.73%; in [10], 2.06%; in assay [11], -9.04%; in assay [12], 1.65%. Besides, the inhibition amounted to 1.86% in assay [13]; 3.03% in assay [14]; 4.16% in [15]; 1.4% in assay [16]; 2.79% in [17]; 6.31% in assay [18]. Besides, the inhibition in assay [19] is 10.7%; in [20] it was 6.6%.
